Rows were chosen to be rich in hits. Some 11% of all compounds tested hit in one or more screens of this group.
3T3 cytotox – cytotoxic compounds in NIH 3T3 cells; NIH 3T3 viability, CellTiter-Glo ATP luminescence, 48-72 h; Potency, µM (highest dose often 96.7 µM), most hits filed as inhibitors; 94,000 tested, 4.3% active; AID 1345082; further: nearly all actives have a fitted effect of over 55% in size
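Mouse fibroblast NIH 3T3 cells, 400 per well, received compound via pintool and were incubated for 48 or 72 hr prior to CellTiter-Glo ATP luminescence measurement.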
Luciferase inh – Photinus pyralis luciferase inhibition. P08659. purified P. pyralis luciferase, luminescence, biochemical. Potency, µM (highest dose often 115 µM), hits mostly inhibitors. 76,000 tested, 2.5% active. AID 1347043; further: nearly all actives have a fitted effect of over 65% in size
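Inhibitors were tested against purified firefly luciferase in a biochemical, low-substrate format (both substrates at 10uM) and luminescence measured with a CCD imager.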
hNpr1 antagonist – blocks ANP-stimulated signaling of human Npr1 receptor | HEK293 hNpr1 GloSensor cGMP, ANP-stimulated luminescence | Potency, µM (titrated, usually from 46.3 µM), most hits filed as inhibitors | 76,000 tested, 1.6% active; calls by dose curve; further: nearly all actives have a fitted effect of over 60% in size
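Compound pre-incubated 30 min at room temperature on GloSensor-loaded HEK293 cells stably carrying hNpr1 and the pGS-40F cGMP biosensor. Stimulation uses hNppA at 0.1 nM final; luminescence is taken at baseline and 20 min post-agonist.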
HEK293 tox – kills HEK 293 cells. AID 1345083. HEK 293 viability, ATP luminescence (CellTiter-Glo), 48-72 h. 94,000 tested, 6.6% active. Potency, µM (top dose mostly 115 µM), hits mostly inhibitors; further: nearly all actives have a fitted effect of over 60% in size
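HEK 293 seeded at 250 cells/well receive compound via pintool. After 48 or 72 hr at 37 degree Celsius, 5% CO2 and 95% humidity, CellTiter-Glo is dispensed and luminescence read following 10 min at room temperature.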
Numbers stand for hits; – = inactive; ? = inconclusive; · = no result given; ! = repeats disagree. Unless noted, the call rests on the fitted dose curve; in most records, active means well fitted curve in the direction sought with a large enough effect; inconclusive means small, poorly fitted or top-dose-only effect, or another doubt; inactive means no such curve, though single readings can be large; an effect the other way counts as inactive or inconclusive.

SMILES	3T3 cytotox	Luciferase inh	hNpr1 antagonist	HEK293 tox
COc1cccc(-c2ncc3c(n2)OCCN(c2cccc(C(F)(F)F)c2)C3=O)c1	?	2µM	–	?
O=C(Nc1ccc2c(c1)OCO2)C1CCc2sc(C(=O)N3CCCC3)cc2C1 (stereo not drawn)	22µM	?	?	32µM
CS(=O)(=O)N1CCC(OC2CCN(C(=O)Nc3cccc(C(F)(F)F)c3)CC2)CC1	–	–	–	?
COc1cc(OC)cc(C(=O)N[C@@H]2CN(S(C)(=O)=O)C[C@H]2CN(C)C)c1	–	–	–	–
CCN(CCOC)C(=O)c1coc(COc2ccc3sc(C)nc3c2)n1	–	–	–	?
COCCN1CCN(C[C@@H]2C=C(C)[C@H](Cc3nnc(C)o3)C[C@H]2C(C)C)CC1	?	–	–	89µM
CC(=O)Nc1ccc(CN(C)Cc2ccccc2C(F)(F)F)cc1	?	–	–	89µM
COC(=O)c1cccc(NC(=O)C2CCc3sc(C(=O)N(C)C)cc3C2)c1 (stereo not drawn)	?	–	–	45µM
CNC(=O)c1cc(-c2cccc(OC)c2OC)cc2c1OCCN2Cc1cccnc1	–	–	–	?
CCC1=C(C(=O)OC)C(c2ccccc2F)N2C(CC(=O)NCCc3cccs3)=CSC2=N1 (stereo not drawn)	?	–	–	–
Cc1cc2cc(-c3c(C)noc3C)nc(N(C)CCN(C)C)c2o1	?	–	–	100µM
CN1C(=O)C2(CCN(Cc3ccnn3C)C2)c2ccccc21 (stereo not drawn)	–	–	–	–
Cc1ccc([S+](=O)([O-])NC2CCCN(Cc3cccc(-c4ccc(C)c(Cl)c4)c3)C2)cc1 (stereo not drawn)	?	·	·	28.2µM
Cc1cc(CNC(=O)Cc2ccc(-n3cnnn3)cc2)c2[nH]c(C)c(C)c2c1	20µM	–	–	?
Cc1ccccc1C(=O)NC1CCN(c2nccc(Nc3ccccc3F)n2)CC1	?	·	·	20µM
CN1C(=O)CO[C@H](c2ccc(NC(=O)c3ccc(C(F)(F)F)cc3)cc2)[C@H]1CO	–	?	?	?
COc1ccc(/C=C/c2ccc3c(c2)C(=O)N2CC[C@H](NC(=O)c4cnccn4)[C@H]2C(=O)N3)cc1	–	7.9µM	–	–
C=CCOc1c(OC)ccc2c1CN(CC1CC1)C(=O)CCN2CC(O)COC(C)(C)C (stereo not drawn)	–	·	·	?
CCc1nnc(CN(C)c2cc(C3CC(O)C3)nc(N)n2)o1 (stereo not drawn)	–	–	–	–
CC1=C(C(=O)NC23CC4CC(CC(C4)C2)C3)C(c2cccnc2)NC(=O)N1 (stereo not drawn)	–	–	–	–
Cc1noc([C@@H]2C[C@H](NC(=O)Nc3cccc(F)c3)CN2C)n1	?	–	–	–
C=CCn1cc2c3c(cccc31)[C@H](CC(C)C)N[C@H](C(=O)NCc1ccc(F)cc1)C2	?	–	–	?
C[S+](=O)([O-])c1ccc(-c2nc(C(=O)NCCc3ccc(Cl)cc3)n3ccncc23)cc1	–	·	·	–
CN1C[C@@H](NS(=O)(=O)c2ccccc2)C[C@H]1c1nc(-c2ccccn2)no1	?	22µM	–	–
CC(C)(C)C(=O)Nc1cnc(-c2cccnc2)nc1	–	28µM	–	–
SMILES	3T3 cytotox	Luciferase inh	hNpr1 antagonist	HEK293 tox
CC(C)n1cc2cc(C(=O)N3CCSCC3)sc2c1	?	?	–	–
c1cncc(CN2CCC(OC3CCN(Cc4ccncc4)CC3)CC2)c1	–	–	–	–
Cc1cc(C)cc(NC(=O)c2ccc3c(c2)N(C)C2CCCN2C3=O)c1 (stereo not drawn)	–	–	–	70.8µM
Cc1ccc(Nc2ccnc(N3CCC(N[S+](=O)([O-])c4cccs4)CC3)n2)cc1	35.5µM	·	·	22.4µM
CNC(=O)[C@H]1C[C@H](Oc2ccccc2)CN1C(=O)c1ccccn1	–	–	–	–
O=S(=O)(c1cccc(F)c1)N1CCC(n2cnnc2C2CC2)CC1	–	–	–	–
C[C@]1(CO)[C@H]2Cc3sc(NC(=O)C4CCC4)nc3[C@@H](CC(=O)NC3CC3)[C@]2(C)CC[C@H]1O	–	–	–	–
O=C(CNC(=O)c1cccc(-c2ccc(C(F)(F)F)cc2)c1)NCc1cccc(Cl)c1	?	·	·	28µM
O=C(NC1CCN(Cc2cccc(-c3cccs3)c2)CC1)c1cccc(Cl)c1	?	·	·	20µM!
Cc1cccc(CN2CCc3c(n(Cc4cccnc4)n(-c4ccccc4)c3=O)C2)n1	100µM	–	–	–
Cc1ccc2nc(C(C)NC(=O)c3cnc(-c4ccccn4)[nH]c3=O)[nH]c2c1 (stereo not drawn)	?	–	–	25µM
Cc1nn2c(c1-c1cccnc1N1CCOCC1)N(C(=O)COc1ccccc1)CCC2	100µM	–	–	–
Cc1ccc(CC(=O)N2CCc3cn(C)c4cccc(c34)C2)cc1	?	–	–	79µM
COc1ccc(NC(=O)C2(C)CCCc3cnc(Nc4ccccc4)nc32)cn1 (stereo not drawn)	79.4µM	–	–	89.1µM
COc1ccc(-c2noc([C@@H]3C[C@H](NC(=O)COCC(=O)O)CN3C)n2)cc1	–	63.1µM	–	–

Screens: PubChem, National Center for Advancing Translational Sciences (NCATS)
